# PMC4336329 (PLoS ONE, 2015)
# Screen size: about 310,000 compounds; about 14,000 (4.5%) showed an effect of 50% or more. The effect is printed as a negative number. This is one part of a sample in which strong results are shown more often than they occur.
# Target: human ether-à-go-go-related gene (hERG) potassium channel (human, UniProt Q12809)
# Assay: primary screen, population patch clamp on CHO cells stably expressing hERG; higher = less effect of the substance
# 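Further: peak tail current of the secondary pulse compared with the same well before compound.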
# Chain of human ether-à-go-go-related gene (hERG) potassium channel (Q12809 whole entry, looked up): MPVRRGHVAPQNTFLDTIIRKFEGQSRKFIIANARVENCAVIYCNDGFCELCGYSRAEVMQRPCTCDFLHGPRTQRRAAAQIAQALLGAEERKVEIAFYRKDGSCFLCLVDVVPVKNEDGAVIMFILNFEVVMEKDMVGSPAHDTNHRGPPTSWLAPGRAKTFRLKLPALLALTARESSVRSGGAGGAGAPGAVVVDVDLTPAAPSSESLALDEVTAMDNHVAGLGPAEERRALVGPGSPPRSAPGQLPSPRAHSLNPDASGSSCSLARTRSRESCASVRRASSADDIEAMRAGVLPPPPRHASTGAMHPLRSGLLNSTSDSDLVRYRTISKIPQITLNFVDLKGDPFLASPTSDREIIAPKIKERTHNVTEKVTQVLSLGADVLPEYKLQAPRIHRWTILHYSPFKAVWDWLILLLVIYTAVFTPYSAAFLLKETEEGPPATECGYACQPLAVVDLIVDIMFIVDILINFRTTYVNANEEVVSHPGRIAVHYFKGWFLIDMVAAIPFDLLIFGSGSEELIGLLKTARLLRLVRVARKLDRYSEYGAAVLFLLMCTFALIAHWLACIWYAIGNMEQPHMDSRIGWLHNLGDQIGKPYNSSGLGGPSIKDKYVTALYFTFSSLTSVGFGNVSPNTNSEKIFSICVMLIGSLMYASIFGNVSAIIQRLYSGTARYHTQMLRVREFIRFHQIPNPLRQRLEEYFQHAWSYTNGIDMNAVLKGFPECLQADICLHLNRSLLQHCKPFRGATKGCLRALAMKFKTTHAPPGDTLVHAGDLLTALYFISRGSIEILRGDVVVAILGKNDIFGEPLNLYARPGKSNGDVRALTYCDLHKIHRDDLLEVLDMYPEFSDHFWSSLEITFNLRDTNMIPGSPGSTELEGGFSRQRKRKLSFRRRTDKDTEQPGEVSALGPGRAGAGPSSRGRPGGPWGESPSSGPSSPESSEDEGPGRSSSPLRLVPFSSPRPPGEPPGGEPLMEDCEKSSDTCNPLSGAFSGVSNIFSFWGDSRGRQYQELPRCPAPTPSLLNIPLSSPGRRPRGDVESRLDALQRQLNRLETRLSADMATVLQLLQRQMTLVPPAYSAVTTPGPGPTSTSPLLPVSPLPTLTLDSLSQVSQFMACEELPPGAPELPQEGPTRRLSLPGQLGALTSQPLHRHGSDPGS
row,Structure (SMILES),"hERG current change (%, negative = inhibition) at 10uM [%]"
1,Cc1cc(NS(=O)(=O)c2ccc(NC(=O)c3ccc(Cl)cc3Cl)cc2)no1,24.4
2,CCCOc1ccc(C(C)=O)cc1CC(C(N)=O)C(N)=O,14.9
3,COc1ccc(CN(C)C(=O)c2ccccc2Sc2ccccc2C#N)c(OC)c1,0.887
4,COc1cccc(NC(=O)C(c2ccccc2)N2CCNC(=O)C2)c1 (stereo not shown),-7.23
5,Cc1ccc2cc(C)c3nnc(SCC(=O)Nc4nc5c(s4)CCCC5)n3c2c1C,-53.8
6,CC(C)OCCCn1c(=NC(=O)c2cccs2)c(C#N)cc2c(=O)n3ccccc3nc21,-77.6
7,CCC(=O)NC(=S)Nc1ccc(NC(=O)COc2ccc(Cl)cc2Cl)cc1,10.7
8,NC(=S)N=Nc1c(O)n(CC(=O)Nc2ccccc2)c2ccccc12,16.4
9,COC(=O)c1cc(NC(=O)Cn2nc(C)n3cccc3c2=O)cc(C(=O)OC)c1,4.88
10,O=C(NCC(c1ccco1)N1CCc2ccccc21)c1ccc([N+](=O)[O-])cc1 (stereo not shown),-18.3
11,COc1ccc(N(CC(=O)Nc2cccc([N+](=O)[O-])c2C)S(C)(=O)=O)cc1OC,-7.79
12,O=C(/C=C/c1ccc(Cl)cc1)N1CCN(c2c(Cl)cccc2[N+](=O)[O-])CC1,-58
13,CCOC(=O)C1(CCCc2ccccc2)CCN(S(C)(=O)=O)CC1,-8.15
14,CCN(CC)S(=O)(=O)c1ccc(C(=O)NCCCN=C2NS(=O)(=O)c3ccccc32)cc1,-5.24
15,Cc1cccc(C)c1N(CC(O)Cn1c2ccccc2c2ccccc21)S(C)(=O)=O (stereo not shown),18.6
16,CCOC(=O)c1cnc2ccccc2c1NCCc1ccc(OC)c(OC)c1,-78.2
17,COc1ccccc1CCCNC(=O)C1CCC(=O)N(CCc2ccc(Cl)cc2)C1 (stereo not shown),-60.5
18,Cc1ccc(NC(=O)Nc2cnccn2)cc1,5.11
19,O=C(NCCCN1CCOCC1)c1ccc(Br)cc1,-13.7
20,CCc1ccc(-c2nc(C(N)=O)c3[nH]c(=O)n(-c4ccccc4OC)c3n2)cc1,-0.102
21,COCCNC(=O)COc1ccccc1Cl,1.56
22,CN(C)CCCN(C(=O)c1cc2ccccc2oc1=O)c1nc2c(F)cccc2s1.Cl,-41.1

row,Structure (SMILES),"hERG current change (%, negative = inhibition) at 10uM [%]"
1,Cc1ccc(-n2c(-c3ccccc3)n[nH]c2=S)c(C)c1,7.9
2,Cc1cc(/C=C(\C#N)C(=O)Nc2ccccc2)c(C)n1-c1cccnc1,8.27
3,Cc1ccc(CNC(=O)CCC2CCCN(C(=O)c3ccc4c(c3)OCO4)C2)o1 (stereo not shown),-20.5
4,CCc1ccccc1NC(=O)c1cc([N+](=O)[O-])ccc1N1CCOCC1,-16.5
5,COC(=O)c1cc(-c2ccc(NC(C)=O)cc2)nc2ccccc12,6.01
6,O=C(COC(=O)c1cc(=O)[nH]c2ccccc12)Nc1ccc(Cl)cn1,6.92
7,COc1ccc(CCNC(=O)c2ccccc2OCc2c(C)noc2C)cc1,-26.4
8,CCOc1c(Cl)cc(C(=O)NCCN2CCCCC2)cc1Cl,-58.6
9,O=C(CSc1nc2c(c(C(F)(F)F)n1)CCc1ccccc1-2)NCc1ccc(F)cc1,14.2
10,CCSC1=C(C#N)C(c2ccc3c(c2)OCO3)C2=C(CCCC2=O)N1 (stereo not shown),-23.4
11,CCCn1c(SCC(=O)Nc2ccccc2OC)nnc1-c1ccco1,-68.5
12,Cc1ccc(-c2c[n+]3c(n2-c2ccccc2)CCC3)cc1.[Br-],-48.9
13,CCOC(=O)c1cc2c(=O)n3ccccc3nc2n(C(C)C)c1=NC(=O)c1ccncc1,-67.5
14,CCOC(=O)N1CCN(C(=O)c2ccc(NS(=O)(=O)c3ccc(F)cc3)cc2)CC1,-1.81
15,Cc1c(C(=O)N(C)C)sc2nc(-c3ccccn3)[nH]c(=O)c12,-2.71
16,O=C(NC(=S)NNC(=O)c1ccccc1O)c1cccc([N+](=O)[O-])c1,26.2
17,Cc1ccc(C(=O)OCC(=O)NC(=O)NCc2ccccc2)cc1C,7.95
18,COc1cc2c(cc1OC)-c1nnc(-c3ccco3)n1C1(CCCC1)C2,-8.01
19,CCOc1ccccc1N1CCN(C(=O)CNC(=O)c2ccccc2F)CC1,-51.1
20,COc1ccc(-c2cc(C(F)(F)F)nc(SCCC(=O)NCc3ccccc3)n2)cc1,-14.5
21,CCCCC(=O)NC(Nc1cc(C)ccn1)(C(=O)OCC)C(F)(F)F (stereo not shown),2.5
